Experimental data published in PubChem BioAssay AID1345085 (National Center for Advancing Translational Sciences (NCATS), 2018).
Records with an inconclusive call do not appear. Activity calls are given as the source filed them. Calls come from the whole dose curve; as a rule, active = well fitted cell-killing curve with a large enough effect; inconclusive = small, poorly fitted or top-dose-only effect, or effect the other way; inactive = no such curve, though single readings can be large or run the other way.

Test system: Hek293T
Assay: Confirmatory qHTS for gynecologic anti-cancer compounds from libraries of approved drugs and bioactive compounds; note: nearly all actives have a fitted effect of over 55% in size
Conditions: gynecologic cancer cell panel viability, ATPlite luminescence, 48 h; series mostly up to 57.6 µM; activity change, negative = viability loss: at the top concentration
Method in brief: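 Cells (1,000/well) plated 16 h, then exposed 48 h at 37 °C to 11 concentrations (1:3) from 57.5 uM to 0.977 nM. Viability by ATPlite luminescence after 15 min; IC50 derived, with HEK 293T used for selectivity index.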
% is set by controls: 0 for no effect and ±100 for the full control effect; potency is the fitted concentration of half-maximal effect.

| Structure (SMILES) | activity change, negative = viability loss | Potency |
| --- | --- | --- |
| CN1CCN(c2cccc(Nc3nc4c(-c5ccc(S(C)(=O)=O)cc5)cccn4n3)c2)CC1 | -4.33% (inactive) |  |
| Cc1ccccc1C(OCCN(C)C)c1ccccc1 (stereo unspecified) | 1.95% (inactive) |  |
| COc1cc2c(NC3CCN(C(C)C)CC3)nc(C3CCCCC3)nc2cc1OCCCN1CCCC1 |  | 9.68 µM (active) |
| CS(=O)(=O)c1ccc(-c2cnc(N)c(C(=O)Nc3ccccc3)n2)cc1 | 4.76% (inactive) |  |
| CCN(CC)CCNC(=O)c1c(C)[nH]c(/C=C2\C(=O)Nc3ccc(F)cc32)c1C |  | 31.6 µM (active) |
| O=c1c(-c2ccc(O)cc2)coc2cc(O)cc(O)c12 | 10.9% (inactive) |  |
| Cc1ccc(C(=O)Nc2cccc(C(F)(F)F)c2)cc1-c1ccc2nc(NCCN3CCOCC3)ncc2c1 |  | 19.3 µM (active) |
| O=C(c1ccc(F)c(F)c1Nc1ccc(I)cc1F)N1CC(O)([C@@H]2CCCCN2)C1 |  | 24.3 µM (active) |
| Cc1csc(NC(=O)c2sc3nc4c(c(C(F)(F)F)c3c2N)CCC4)n1 |  | 0.769 µM (active) |
| CN1C2CCC1CC(OC(=O)[C@H](CO)c1ccccc1)C2 (stereo partly specified) | 0.591% (inactive) |  |
| COc1ccc2c(c1)c(CC(=O)O)c(C)n2C(=O)c1ccc(Cl)cc1 | -25.1% (inactive) |  |
| Cc1cnc(Nc2cccc(CN3CCOCC3)c2)nc1Nc1cccc(S(=O)(=O)NC(C)(C)C)c1 | -9.54% (inactive) |  |
| CN(Cc1cnc2nc(N)nc(N)c2n1)c1ccc(C(=O)N[C@@H](CCC(=O)O)C(=O)O)cc1 |  | 0.109 µM (active) |
| NC(=O)c1cnc(-c2ccc(C3(N)CCC3)cc2)c(-c2ccccc2)c1 |  | 21.7 µM (active) |
| C1CCC(C(CC2CCCCN2)C2CCCCC2)CC1 (stereo unspecified) |  | 27.3 µM (active) |
| Nc1ccc(C(=O)Nc2cccc(-c3nc(N4CCOCC4)c4oc5ncccc5c4n3)c2)cn1 | -21.6% (inactive) |  |
| Cc1cc(C2CCCCC2)n(O)c(=O)c1 |  | 11.1 µM (active) |
| CCc1cccc(CC)c1NC(=O)N1Cc2[nH]nc(NC(=O)c3ccc(N4CCN(C)CC4)cc3)c2C1 | -17.5% (inactive) |  |

| Structure (SMILES) | activity change, negative = viability loss | Potency |
| --- | --- | --- |
| CC(C)(C)C(=O)OCOP(=O)(COCCn1cnc2c(N)ncnc21)OCOC(=O)C(C)(C)C |  | 3.43 µM (active) |
| COc1cc2c(Oc3ccc(-c4cnc(Nc5ccc(F)cc5)n(C)c4=O)cc3F)ccnc2cc1OCCCN1CCOCC1 |  | 15.3 µM (active) |
| CCCCc1oc2ccc(NS(C)(=O)=O)cc2c1C(=O)c1ccc(OCCCN(CCCC)CCCC)cc1 |  | 27.3 µM (active) |
| CC(=O)c1cnc2ccc(-c3cc(Cl)c(O)c(Cl)c3)nc2c1NC1CCC(CN(C)C)CC1 (stereo unspecified) |  | 0.0352 µM (active) |
| Cc1cc(Nc2nc(N[C@@H](C)c3ccc(F)cc3)c(C#N)cc2F)n[nH]1 | -34.8% (inactive) |  |
| CC(C)C[C@H](NC(=O)[C@H](Cc1ccccc1)NC(=O)c1cnccn1)B(O)O |  | 0.0306 µM (active) |
| Cc1ccc(C(N)=O)cc1Nc1nccc(-c2cn(C(C)C)c3cnccc23)n1 |  | 13.7 µM (active) |
| COc1cccc2c1C(=O)c1c(O)c3c(c(O)c1C2=O)C[C@@](O)(C(=O)CO)C[C@@H]3O[C@H]1C[C@H](N)[C@H](O[C@@H]2CCCCO2)[C@H](C)O1 |  | 10.9 µM (active) |
| COc1cc(N2CCC(N3CCN(C)CC3)CC2)ccc1Nc1ncc(Cl)c(Nc2ccccc2S(=O)(=O)C(C)C)n1 |  | 21.7 µM (active) |
| COc1cc(N2CCC(N3CCN(C)CC3)CC2)ccc1Nc1ncnc(Nc2ccccc2S(=O)(=O)C(C)C)n1 |  | 21.7 µM (active) |
| CN1CCN(Cc2ccc(NC(=O)Nc3ccc(Oc4cc(NC(=O)C5CC5)ncn4)cc3)cc2C(F)(F)F)CC1 |  | 7.69 µM (active) |
| CCN1CCN(Cc2ccc(-c3cc4c(NC(C)c5ccccc5)ncnc4[nH]3)cc2)CC1 (stereo unspecified) |  | 27.3 µM (active) |
| COc1ccc(-c2nc3ccc(C4=NNC(=O)CC4C)cc3[nH]2)cc1 (stereo unspecified) |  | 2.17 µM (active) |
| CNC(=O)c1nn(C)c2c1C(C)(C)Cc1cnc(Nc3ccc(N4CCN(C)CC4)cc3)nc1-2 |  | 4.32 µM (active) |
| NC(=O)c1cccc2cn(-c3ccc([C@@H]4CCCNC4)cc3)nc12 | -15.5% (inactive) |  |
| CN(NC(=O)CC(=O)NN(C)C(=S)c1ccccc1)C(=S)c1ccccc1 |  | 0.0611 µM (active) |
| COc1cc2nccc(Oc3ccc(NC(=O)Nc4cc(C)on4)c(Cl)c3)c2cc1OC | -9.87% (inactive) |  |
| Cc1ccc(-n2[nH]c(C)c(N=Nc3cccc(-c4cccc(C(=O)O)c4)c3O)c2=O)cc1C | -11% (inactive) |  |
